The record followed here is PubChem BioAssay (EPA / NIEHS).

“And” between values parts separate entries of the source, which are not always exact repeats. Identical values can stand only once. The source made the active and inactive calls. How the source made its calls: active means hit-call score of the fitted dose curve at least 0.9, where 1 is the maximum; inactive means score below 0.9.

Read-out in this assay: ATP-citrate lyase (ACLY), ACLY (gene 47)
Description: LTEA_HepaRG_ACLY: Life Technologies and Expression Analysis (LTEA) Assay for ATP-citrate lyase (ACLY) using HepaRG (AID 2283466). The note with it: mRNA level, 48 h; actives raise or lower the signal. The procedure:
LTEA_HepaRG is a cell based, multiplexed-readout assay that uses HepaRG, a human liver cell line, with measurements taken at 48 hours after chemical dosing on a 96-well plate.LTEA_HepaRG_ACLY is one of 102 assay component(s) measured in the LTEA HepaRG cell culture assay. It is a marker of Steatosis.Data from the assay component LTEA_HepaRG_ACLY was analyzed into 1 endpoint. This assay endpoint, LTEA_HepaRG_ACLY, was analyzed with bidirectional fitting relative to DMSO as the negative control and baseline of activity. Using a type of inducible reporter, measures of mRNA induction for gain or loss-of-signal activity can be used to understand regulation of transcription factor activity. To generalize the intended target to other relatable targets, this assay endpoint is annotated to the lyase intended target family, where the subfamily is steatosis.
A total of 1060 chemcials from the ToxCast library were tested in eight-point concentration-response experiments. Cell culture and cytotoxicity assays were conducted at Thermo Fisher Scientific's Custom Services facility (Madison, WI). A single lot of human HepaRG cells (Thermo Fisher Scientific, Frederick, MD) was used for the cell culture experiments. 96-well format collagen type I coated plates of human HepaRG cells were prepared using established methods. Briefly, cryopreserved HepaRG cells were thawed, plated at a density of approximately 100,000 cells/well in HepaRG Thaw, Plate, and General Purpose media (HPRG770, Thermo Fisher Scientific), and incubated for 48 hours. 0.5% DMSO was selected as vehicle control to balance the requisite need of DMSO in HepaRG cultures to maintain differentiation (for example, baseline metabolism, proportions of hepatocytes vs. cholangiocytes), while enabling further hepatic receptor pathway activation (for example, PXR and CAR) in response to chemical exposure. 48 hours after plating, the culture medium was replaced with HepaRG Serum-Free Incudtion Media. Cells were exposed to each test chemical in duplicate and maintained in CO2 incubators for another 48 hours. Chemical plates were thawed to room temperature and 200x concentrations of treatment groups were prepared. 8-point conentration-reponse curves were made with the highest exposure at 100 uM, followed by half-log dilutions, all in 0.5% DMSO. Each test plate contained variouse controls, induction positive controls (1mM phenobarbital), cytotoxicity positive controls ([…] aflatoxin B1), vehicle controls (0.5% DMSO), and total lysis controls (0.5% DMSO). Cell morphology images were taken using an Essen IncuCyte FLR automated microscope, with six 96-well plates imaged in about 24 minutes. Images were captured and exported and JPEG files. Spent culture media was transfered to black-well plates for the LDH assay, and remaining media was sorted at -80 C for later use. Cells were treated with RLT buffer and frozen until shipped for gene expression analysis. Total RNA was isolated from the cell suspension in 75 uL of Buffer RLT (Qiagen, Germantown, MD 20874) by Quintiles/Expression Analysis (Durham, NC) using a custom isolation procedure. Total RNA from each plate well was transferred to a preamplification plate. Fluidigm's 96.96 Dynamic ArrayTM (Fluidigm, Amsterdam, the Netherlands) technology was used for gene expression analyses by quantitative reverse transcription polymerase chain reaction (qRT-PCR, performed by Quintiles/Expression Analysis, Durham, NC)89. Standard TaqManTM Assays (Applied Biosystems/ThermoFisher Scientific, Foster City, CA) were used to assess the expression of 93 genes selected based on their selectivity and sensitivity to important hepatic receptors known to be modulated by environmental chemicals; importance in human hepatocyte functionality; and hepatotoxicity. […]
`C[C@]12C[C@H](O)[C@H]3[C@@H](CCC4=CC(=O)CC[C@@]43C)[C@@H]1CC[C@@H]2C(=O)CO`: the compound was classed as inactive.
Turning to `CCCCC(CC)CN1C(=O)C2C3C=CC(C3)C2C1=O` (stereo not given), the AC50 is 73 µM (active).
Consider `O=C(O)c1ccccc1`, for which the compound was called inactive.
The same measure, in the same setting: the same measure for `COC(=O)CSc1cc(N=c2sc(=O)n3n2CCCC3)c(F)cc1Cl`: “inactive”.
On to `Oc1ccc(C(c2ccc(O)cc2)C(Cl)(Cl)Cl)cc1`, for which the AC50 was 78.5 µM (active).
Take `OB(O)O`: the compound was classed as inactive.
On to `N#CSCSc1nc2ccccc2s1`, for which the outcome was inactive.
Same read-out and setting: the same measure for `CCC(C)OC(=O)N1CCCCC1CCO` (stereo not given): “inactive”; for `COc1c(Cl)ccc(Cl)c1C(=O)O`: “inactive”.
On to `O=C(Nc1ccc([N+](=O)[O-])cc1Cl)c1cc(Cl)ccc1O`, for which the AC50 was 3.76 µM (active).
For the compound `CCCN(CCC)c1c([N+](=O)[O-])cc(C(F)(F)F)c(N)c1[N+](=O)[O-]`, the compound was called inactive.
Regarding `CCCN(CCC)C(=O)SCC`, the outcome was inactive.
As to `c1ccc(Nc2ccccc2)cc1`, the result was inactive.
Take `CCCCCCC(C)OC(=O)COc1nc(F)c(Cl)c(N)c1Cl` (stereo not given): the compound was called inactive.
Consider `Cc1nn(C)c(Oc2ccccc2)c1C=NOCc1ccc(C(=O)OC(C)(C)C)cc1`, for which the AC50 is 1.11 µM (active).
On to `C[C@]12CC[C@@H]3c4ccc(O)cc4C[C@@H](CCCCCCCCCS(=O)CCCC(F)(F)C(F)(F)F)[C@H]3[C@@H]1CC[C@@H]2O` (stereo not given in full), for which the result was inactive.
Turning to `CSC(=O)c1cccc2nnsc12`, the call was inactive.
Regarding `CN(C)C(=O)Nc1ccc(Cl)c(Cl)c1`, the compound was classed as inactive.
Same read-out and setting: then `CCOC(=O)C(C)Oc1ccc(Oc2cnc3cc(Cl)ccc3n2)cc1` (stereo not given), with “inactive”.
`S=C(S)NCCNC(=S)S.[Mn+2].[S-]C([S-])=NCCN=C([S-])[S-].[Zn+2]`: the half-maximal activity concentration (AC50) is 200 nM (active) and 397 nM (active) and 391 nM (active).
As for `CCN(CC)C(=O)c1cccc(C)c1`, the result was inactive.
Still for that read-out and setting: the same measure for `COCCO`: “inactive”; for `CCCCOC(=O)C(C)Oc1ccc(Oc2ccc(C(F)(F)F)cn2)cc1` (stereo not given): “inactive”.
Take `CCCOC(=O)c1ccc(C(=O)OCCC)nc1`: the call was inactive.
Same read-out and setting: then `CCOC(=O)COc1cc(-n2ncc(C(F)(F)F)c(C)c2=O)c(F)cc1Cl`, with “inactive”; and `C#CCOC(=O)[C@@H](C)Oc1ccc(Oc2ncc(Cl)cc2F)cc1`, with “inactive”.
Still for that read-out and setting: the same measure for `CCNc1nc(N)nc(Cl)n1`: “inactive”; for `C=CCOC(Cn1ccnc1)c1ccc(Cl)cc1Cl` (stereo not given): “inactive”; for `CCCCOCCOCCOCc1cc2c(cc1CCC)OCO2`: “inactive”.
On the same count and under the same terms, then `CCCCCOC(=O)COc1cc(N2C(=O)C3=C(CCCC3)C2=O)c(F)cc1Cl`, with “inactive”; and `COC(=O)c1ccccc1C(=O)O`, with “inactive”; and `N[C@@H](Cc1cc(I)c(Oc2ccc(O)c(I)c2)c(I)c1)C(=O)O`, with “inactive”.
In the case of `C#C[C@]1(O)CC[C@H]2[C@@H]3CCC4=CC(=O)CC[C@@H]4[C@H]3CC[C@@]21CC`, the outcome was inactive.
Same read-out and setting: the same measure for `CC(C)(c1ccc(O)cc1)c1ccc(O)cc1`: “inactive”; for `CCCCC(CC)COC(=O)c1ccccc1C(=O)O` (stereo not given): “inactive”.
The same measure, in the same setting: then `CCOC(=O)c1ccc(O)cc1`, with “inactive”; and `CCOC(=O)C(C)Oc1ccc(Oc2nc3ccc(Cl)cc3o2)cc1` (stereo not given), with “inactive”.
Same read-out and setting: then `CCCCOC(=O)[C@@H](C)Oc1ccc(Oc2ccc(C(F)(F)F)cn2)cc1`, with “inactive”.
On to `S=C([S-])NCCNC(=S)[S-].[Mn+2]`, for which the AC50 is 0.871 µM (active).
`c1ccc2[nH]c(-c3cscn3)nc2c1`: the compound was called inactive.
